Assay outcomes deposited in PubChem BioAssay by several laboratories.
Mtb bLac sens = beta-lactam sensitization of Mtb H37Rv, H37Rv; M. tuberculosis H37Rv growth with meropenem, percent inhibition; inhibition, % at 25 µM; 330,000 tested, 0.27% active; AID 434955, 2010; call rule not given here;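 also: growth measured after seven days incubation then overnight dye step; 0% = bacteria only wells and 100% = bacteria with antibiotic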
FBA Mtb inh = Mtb FBA enzyme inhibitors, primary screen, biochemical, fluorescence, strain H37Rv; purified M. tuberculosis FBA, fluorescence read-out; inhibition, % at 1 µM; 360,000 tested, 2.3% active; AID 588726, 2011;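 also: 0% = vehicle and 100% = reference inhibitor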
Rv3671c protease = Rv3671c serine protease inhibitors, primary screen, biochemical, fluorescence polarization, M. tuberculosis H37Rv. AID 2606, 2010. 320,000 tested, 0.048% active. P9WHR9. inhibition, % at 5.96 µM; in the data active = inhibition above about 38%;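 also: extracellular domain of Rv3671c used as enzyme; 0% = enzyme with DMSO and 100% = no enzyme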
Target sequence (P9WHR9 whole entry, looked up, the tested form may be a part): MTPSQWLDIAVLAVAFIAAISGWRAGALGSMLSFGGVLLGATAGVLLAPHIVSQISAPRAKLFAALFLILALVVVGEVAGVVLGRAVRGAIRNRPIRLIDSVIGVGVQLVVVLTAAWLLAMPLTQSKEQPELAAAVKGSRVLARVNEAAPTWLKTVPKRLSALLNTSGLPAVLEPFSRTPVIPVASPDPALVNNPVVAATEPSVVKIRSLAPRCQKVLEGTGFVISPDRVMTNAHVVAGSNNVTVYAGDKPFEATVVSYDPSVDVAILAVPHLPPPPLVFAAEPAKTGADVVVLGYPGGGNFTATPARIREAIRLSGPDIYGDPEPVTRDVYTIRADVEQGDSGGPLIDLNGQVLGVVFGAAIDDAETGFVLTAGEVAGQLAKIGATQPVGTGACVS
PriA SSB inh = inhibitors of Klebsiella pneumoniae PriA binding to SSB C-terminal tail, primary screen, biochemical, AlphaScreen | 430,000 tested, 0.6% active | AID 1272365, 2023 | PriA–SSB C-terminal tail interaction (Klebsiella pneumoniae) | inhibition, % at 33 µM | AlphaScreen SSBct-PriA binding, biotinylated peptide; in the data active = inhibition mostly above about 37%, no sharp cut-off; inactive = mostly below about 20%;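 also: plate controls were negative control peptide for no effect and reference peptide for full effect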
Mtb UGM inh = M. tuberculosis UGM enzyme inhibitors, primary screen, biochemical, fluorescence polarization, single point; inhibition, % at 10 µM; AID 504406, 2011; 320,000 tested, 0.06% active; purified UGM, fluorescence polarization probe displacement; in the data active = inhibition above about 10%, passing the limit was not always enough
GDH-TPI counter-1 = GDH-TPI coupling enzyme inhibitors, primary screen, artefact control for M. tuberculosis FBA inhibitor project, biochemical, absorbance, full deck; GDH-TPI coupled enzyme counterscreen, NADH absorbance; inhibition, % at 4.8 µM; 360,000 tested, 1.2% active; in the data active = inhibition above about 30%;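 also: 0% = DMSO wells and 100% = wells lacking the enzyme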
Mtb FBA inh conf = M. tuberculosis aldolase blockers, biochemical, fluorescence, strain H37Rv, confirmation. inhibition, % at 1 µM. shares compounds with FBA Mtb inh. purified M. tuberculosis FBA, fluorescence read-out. 5,600 tested, 78% active;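 also: 0% = vehicle wells and 100% = reference inhibitor wells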
GDH-TPI counter-2 = GDH-TPI coupling enzyme inhibitors, artefact control for M. tuberculosis FBA inhibitor project, biochemical, fluorescence, high throughput; shares compounds with FBA Mtb inh; GDH-TPI coupled enzyme counterscreen; inhibition, % at 1 µM; 5,600 tested, 81% active; AID 652141, 2013; in the data active = inhibition above about 10%
An asterisk follows results filed as active; i = inactive; / = not tested or not shown; + = active, no number. Most compounds without a hit are left out; they make up all but 3.2% or so of the library. Rule as the data show it, unless noted: active = inhibition above about 27%; inactive = the rest.

SMILES	Mtb bLac sens	FBA Mtb inh	Rv3671c protease	PriA SSB inh	Mtb UGM inh	GDH-TPI counter-1	Mtb FBA inh conf	GDH-TPI counter-2
COc1ccc(-c2oc3ccccc3c(=O)c2OCC(=O)O)cc1	0.9	98.4*	5.3	-7.2	7.4	35.0*	+	163.3*
CC1CN(S(=O)(=O)c2ccc(C(=O)Nc3ccc(S(=O)(=O)Nc4nccs4)cc3)cc2)CC(C)O1 (stereo not drawn)	5.7	0.2	-8.6	16.6	4.3	12.6	/	/
C#CCn1c(=NC(=O)c2sc3ccccc3c2Cl)sc2cc(S(N)(=O)=O)ccc21	0.7	39.0*	-130.7	-3.0	-2.4	42.0*	+	+
COc1ccc(S(=O)(=O)Oc2c(Cl)cc(Cl)c3cccnc23)cc1OC	/	/	/	-1.0	/	/	/	/
Cc1ccc(NCc2ccc(O)c3ncccc23)cc1	77.6	0.6	2.1	33.3	0.3	-2.2	/	/
O=S(=O)(Nc1cccc2ccccc12)N1CCCC1	4.8	27.6*	-1.9	-10.0	5.2	-4.8	71.7*	58.9*
COc1nc2ccccc2nc1N1CCN(Cc2ccccc2)CC1	/	/	/	1.0	/	/	/	/
O=C(COc1ccc(C=NNC(=O)c2cc3ccccc3o2)cc1Cl)Nc1ccccc1	/	/	/	-7.2	/	/	/	/
Cc1ccc(C2NC(=O)c3c(sc4c3CCN(C)C4)N2)s1 (stereo not drawn)	6.2	44.9*	-4.5	5.5	0.2	19.2	69.4*	71.2*
CCOc1ccc(S(=O)(=O)NCC2CCCO2)c2cccnc12 (stereo not drawn)	0.0	28.0*	-3.5	-8.8	2.8	1.3	+	+
COc1ccc2[nH]c(C(=O)O)c(CCC(=O)O)c2c1	-7.6	41.5*	8.6	-21.2	-4.0	-0.6	77.9*	59.0*
O=C1NC(c2ccccc2Cl)Nc2ccccc21 (stereo not drawn)	-8.9	57.3*	1.8	-8.9	0.8	-7.1	114.3*	99.8*
O=C(c1nc2nc(-c3ccc(Cl)cc3)cc(C(F)(F)F)n2n1)N1CCOCC1	-6.1	32.8*	-1.2	-2.3	-2.2	26.5	120.7*	94.1*
Cc1cc(OCC(=O)N2CCC(C(=O)O)CC2)c2c3c(c(=O)oc2c1)CCCC3	-0.6	76.8*	-0.8	5.3	4.8	5.9	130.8*	82.0*
O=C(NCc1ccc(C(O)c2ccccc2)s1)c1ccc(F)cc1Cl (stereo not drawn)	/	/	/	5.0	/	/	/	/
O=C1NCCN1C(=O)Nc1ccccc1Cc1nc(C2CC2)no1	/	/	/	-4.0	/	/	/	/
O=C(N/N=C/c1cc(Br)c(Br)o1)c1ccc2c(c1)OCCO2	5.4	-2.7	2.1	i	2.4	13.8	/	/
O=C(Nc1ccccc1SCC1CSc2nc3ccccc3c(=O)n21)c1cccc(Cl)c1 (stereo not drawn)	-7.2	59.3*	-1.7	0.8	3.5	-0.8	84.6*	78.7*
O=C(O)C1Cn2c(nc3c(c2=O)C2(CCCC2)Cc2ccccc2-3)S1 (stereo not drawn)	-12.3	35.0*	-12.3	-9.3	1.2	8.2	-8.7	-4.9
Cc1cccc(NC(=S)N(CCCN(C)C)Cc2cc3cc4c(cc3[nH]c2=O)OCO4)c1	-0.1	27.4*	-1.7	7.1	-0.3	16.4	7.6	-4.0
CCCCn1c(=O)[nH]c(=O)c2c1nc(-c1ccc(OCC)cc1)n2CC	-5.1	9.4	6.3	-8.0	1.2	3.0	/	/
CCc1ccc(S(=O)(=O)NCc2csc(C)n2)cc1	8.2	34.0*	/	-12.0	-1.6	7.3	1.1	-7.6
O=C(Nc1c(C(=O)O)[nH]c2ccccc12)NC1CCCCC1	-1.0	35.5*	1.1	-8.6	-2.5	3.4	+	174.2*
COc1ccc(OC)c(C2c3cccn3CCN2C(=S)Nc2cccc(C)c2)c1 (stereo not drawn)	/	/	/	14.0	/	/	/	/
Cc1c(OC(C)C(=O)NC2CC(C)(C)NC(C)(C)C2)ccc2c3c(c(=O)oc12)CCC3 (stereo not drawn)	-2.4	20.0	-1.4	-5.5	0.3	7.6	/	/
SMILES	Mtb bLac sens	FBA Mtb inh	Rv3671c protease	PriA SSB inh	Mtb UGM inh	GDH-TPI counter-1	Mtb FBA inh conf	GDH-TPI counter-2
COc1ccc(C2Nc3ccccc3C(=O)N2c2ccccc2)cc1CN1CCOCC1 (stereo not drawn)	-4.8	44.8*	-1.6	-7.6	-1.8	8.6	-0.4	-5.3
O=C1NC(c2cccc3ccccc23)Nc2ccccc21 (stereo not drawn)	/	29.3*	/	-10.7	/	16.1	37.1*	32.1*
CCOC(=O)N1CCN(C(=O)Cn2nc(C3CC3)n(-c3ccccc3)c2=O)CC1	/	/	/	-4.0	/	/	/	/
O=C(NCCCN1CCOCC1)c1ccc2c(c1)N(Cc1ccccc1)C(=O)c1ccccc1S2	0.8	-1.1	-1.7	4.1	-3.7	9.5	/	/
CC(CC(=O)Nc1cccc(C(F)(F)F)c1)=NNC(=O)c1ccncc1	/	/	/	4.8	/	/	/	/
O=C(C1CCCN1S(=O)(=O)c1ccc(Cl)s1)N(Cc1ccccc1)c1nc2c(F)cccc2s1 (stereo not drawn)	/	/	/	-8.0	/	/	/	/
O=C(NCc1ccco1)c1cc2cc([N+](=O)[O-])ccc2oc1=O	/	/	/	4.0	/	/	/	/
COc1nn(C)cc1C(=O)OC1CN(c2nc3ccccc3s2)C1	/	/	/	12.0	/	/	/	/
Cc1ccn(-c2ccc(Nc3ccc(NC(=O)c4cccs4)cc3)nn2)n1	/	/	/	-4.0	/	/	/	/
COc1ccc(C2Nc3ccccc3C(=O)N2Cc2ccccc2)cc1CN1CCOCC1 (stereo not drawn)	-19.4	96.8*	-1.4	-4.6	5.4	5.2	57.9*	50.3*
N#Cc1c(-c2cccs2)cc(-c2cccs2)[nH]c1=O	2.7	8.7	-13.7	-7.5	-3.5	-5.5	/	/
Cc1ccn(-c2ccc(NCCNC(=O)c3cc(-n4cccn4)nc(C)n3)nn2)n1	/	/	/	-3.0	/	/	/	/
COc1ccc(C=NNc2nc(C)nc(N)n2)cc1	/	/	/	-10.2	/	/	/	/
COCC1OC(OC(C)C(O)c2cnc3nc(N)[nH]c(=O)c3n2)C(O)C(OC)C1O (stereo not drawn)	/	103.4*	/	/	/	-4.2	92.4*	66.0*
O=C(c1coc(=O)c(Br)c1)N1CCOCC1	/	98.2*	/	-6.8	/	17.6	1.5	-3.3
Cc1cc(C)n2cc(CSc3ncn[nH]3)nc2n1	-6.3	94.8*	1.0	-32.6	0.2	2.5	1.2	-6.5
